# Calpain2 inh: calpain II (pig) inhibition | hit rate 0.37% among 220,000 | purified calpain II, fluorogenic peptide substrate, 30 min | inhibition, % at 16 µM | AID 1236;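 active means inhibition above about 50%, limit read from the data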
# EP2 antag: blocks the human prostaglandin E2 receptor EP2; inhibition, % at 25 µM; C6 glioma cells expressing human EP2, cAMP TR-FRET; cells stimulated with saturating PGE2; hit rate 0.52% among 260,000; P43116;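 active means percent inhibition above 40 after rounding to a whole number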;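 further: rat C6 glioma host cells with rolipram phosphodiesterase inhibitor present; the protocol text gives 20 µM as final concentration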
# Target sequence (P43116 whole entry, looked up): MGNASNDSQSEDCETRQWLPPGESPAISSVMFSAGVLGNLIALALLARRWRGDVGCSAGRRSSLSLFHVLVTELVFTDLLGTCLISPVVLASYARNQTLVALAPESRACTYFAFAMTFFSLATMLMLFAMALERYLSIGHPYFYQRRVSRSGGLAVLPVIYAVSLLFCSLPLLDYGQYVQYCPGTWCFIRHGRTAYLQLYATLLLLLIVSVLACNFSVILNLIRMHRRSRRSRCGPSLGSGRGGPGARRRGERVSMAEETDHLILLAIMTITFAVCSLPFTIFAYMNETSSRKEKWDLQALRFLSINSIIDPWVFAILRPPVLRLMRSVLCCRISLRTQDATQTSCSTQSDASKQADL
# HMGR II inh: blocks class II HMG-CoA reductase of Enterococcus faecalis | inhibition, % at 10 µM | purified E. faecalis HMGR, NADPH absorbance 340 nm kinetic | AID 1066 | hit rate 0.41% among 190,000;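 active means inhibition above a set limit, the median over all tested compounds plus 3 SD, cut at about 9.5% in these data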;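 further: enzyme runs in reverse so mevalonate oxidation gives rising NADPH absorbance; 0% = complete reaction with DMSO and 100% = background rate lacking mevalonate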
# Furin inhibitor: inhibitors of human furin; purified furin, fluorogenic substrate cleavage; hit rate 0.061% among 220,000; inhibition, % at 20 µM or 30 µM; AID 463115; P09958; in the data active means inhibition above about 25%
# EP2 modulator: modulators of human EP2 prostaglandin E2 receptor | EP2-expressing cells, cAMP HTRF FRET, PGE2 co-stimulation | induction, % at 25 µM | hit rate 0.83% among 260,000 | AID 940;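 active means compounds whose cAMP rise, as percent of the full-agonist control response, exceeds 60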;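 further: rat C6 glioma line stably carrying human EP2 under a CMV promoter; the protocol text gives 20 µM as final concentration; 100% = response of wells given 1 µM PGE2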
# EP2 cAMP induct: EP2 receptor cAMP induction, counter-screens negative | shares compounds with EP2 modulator | C6 glioma EP2 cells, cAMP HTRF induction; plus low (about EC15) PGE2 agonist | calls only at 20 µM (by protocol) | hit rate 47% among 1,300;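 active means cAMP induction above 50% in the main assay while under 30% in all four parallel counter assays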;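 further: rat C6 glioma cells stably expressing human EP2 receptor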
# The depositor's hits bear a star; i = inactive; x = no result shown; + = active, no number; ! = not active in a repeat. Compounds with a hit are over-represented: about 1.9% of the library has one in this group of screens.
SMILES,Calpain2 inh,EP2 antag,HMGR II inh,Furin inhibitor,EP2 modulator,EP2 cAMP induct
CCOC(=O)Cc1csc(NC(=O)COc2ccccc2)n1,4.6,6.4,-7.8,-23.5,41.7,x
COc1ccc(NC(=O)COc2ccc(C3C(C#N)=C(N)Oc4n[nH]c(C)c43)cc2)cc1 (stereo not drawn),x,11.8,x,x,-100.2,x
COc1ccc(C(=O)NCC2CCCO2)cc1OC (stereo not drawn),-4.0,8.3,x,13.1,5.3,x
COc1cc(OC)c(C(C)=O)c(O)c1C,x,4.6,x,x,21.5,x
O=C(CSc1nnc(-c2cc3ccccc3cc2O)n1Cc1ccco1)c1ccc(F)cc1,-43.4,2.9,3.3,-2.9,50.2,i
CC1=C[N+](=O)c2ccccc2[N+]1=O,x,9.9,x,x,106.9*,i
Cc1cc(=O)[nH]c2cc3oc4ccccc4c3cc12,x,13.1,x,x,7.6,x
CCSc1nc2ccccc2n1Cc1ccccc1F,-4.7,10.2,-7.8,-16.7,72.1*,+
CCC(C(=O)NC(C)(C)C)N(C(=O)c1snc(C(N)=O)c1N)c1cccc(C)c1 (stereo not drawn),x,6.3,x,x,12.3,x
Cc1cc(SCC(=O)Nc2cccnc2Cl)nc2ccccc12,25.5,4.4,-2.6,-19.6,66.7*,i
CC1CCc2c(sc3nc(C4CC4)n4c(SCC(=O)NCc5ccco5)nnc4c23)C1 (stereo not drawn),x,10.4,x,x,27.7,x
CC(C)c1ccc(/C=N/NC(=O)c2cc(-c3cccc([N+](=O)[O-])c3)n[nH]2)cc1,40.2,3.9,x,-1.5,-13.5,x
COc1ccc(-c2cc(C(F)(F)F)nc(N3CCCCC3)n2)cc1OC,-20.2,2.5,-3.6,-7.7,55.5,+
Cc1cc(SCC(=O)NCCC2=CCCCC2)nc2ccccc12,44.2,5.4,-4.4,-11.5,70.4*,i
FC(F)(F)c1cccc(/C=N/NC(=S)NC2CCCCC2)c1,-4.1,4.5,-3.2,-7.1,80.0*,+
CC(C)=CCCC(C)[C@@H]1CC[C@]2(C)C3=C(CC[C@@]12C)C1(C)CC[C@H](O)C(C)(C)C1CC3 (stereo partly drawn),x,13.6,x,x,-0.4,x
CCC(C)(C)n1nnnc1C(c1ccncc1)N1CCC(Cc2ccccc2)CC1 (stereo not drawn),-22.3,2.7,-9.6,-5.2,79.0*,i
Cc1cccc(-c2nc(-c3ccccn3)no2)c1,x,7.1,x,x,-8.6,x
N/C(CSc1nc(-c2ccccc2)c(-c2ccccc2)o1)=N\O,-10.9,7.2,-0.1,-9.7,66.8*,+
Fc1ccc(Sc2nc(-c3ccccc3)nnc2C(F)(F)F)cc1,15.4,9.4,-1.3,-10.2,65.2*,i
Cc1cc2nc(C3CCCCN3C(=O)c3cn(C)nc3C)[nH]c2cc1C (stereo not drawn),x,x,x,x,-33.7,x
Cc1cccc(OC(=O)c2sc(Cl)nc2C)c1,1.0,13.3,1.0,-27.2,67.7*,i
c1nc(NCC2CCCO2)c2c3c(sc2n1)CCC3 (stereo not drawn),x,10.0,x,x,-40.4,x
Cc1ccc(S(=O)(=O)Nc2cccnc2)cc1C(N)=O,x,7.7,x,x,-12.1,x
CC(C)C[C@H](NC(=O)c1nc[nH]c1C(=O)N[C@@H](CCCCNC(=O)OC(C)(C)C)C(=O)OC(C)(C)C)C(=O)OC(C)(C)C,47.8,7.7,x,-20.3,17.1,x
SMILES,Calpain2 inh,EP2 antag,HMGR II inh,Furin inhibitor,EP2 modulator,EP2 cAMP induct
COc1cc(C)c(C(=O)Oc2cc(C)c(C(=O)O)c(O)c2C)c(OC)c1C,34.1,7.8,-3.8,-25.3,54.6,i
O=C(N=C1SCC(=O)N1c1ccccc1Cl)c1ccccc1,-21.3,6.5,6.1,-14.0,67.2*,i
CCOC(=O)c1c(CC(C)C)csc1NC(=O)CCl,10.6,x,-7.5,-12.3,74.2*,i
CCc1ccc(Nc2oc(C)cc(=O)c2C(C)=O)cc1,8.5,23.6,-4.5,-2.7,68.1*,i
Cc1cc(NC(=O)C2=C(O)c3ccccc3S(=O)(=O)N2C)no1,4.0,10.1,-3.6,-26.3,69.2*!,i
COc1cccc(Cn2c3cc(C)sc3c3cnn(CC(=O)N4CCCC4)c(=O)c32)c1,x,x,x,x,17.9,x
CCOC(=O)N1CCN(c2nc(C(F)(F)F)nc3c(C)cc(C)cc23)CC1,-1.8,7.6,0.6,-5.6,32.3,x
CC(Cc1ccccc1)NC(=O)C1(c2ccccc2)CCOCC1 (stereo not drawn),-10.2,11.0,-0.9,-8.6,69.2*,i
COc1ccc2cc(C#N)c(SCC(=O)NNC(=O)Cc3ccccc3)nc2c1,-67.9,20.2,-4.8,-10.6,13.5,x

# Bioassay records: PubChem BioAssay, several laboratories
